# From ChEMBL document CHEMBL4513136, “CO-ADD screening of CSIC (Spain) compounds”
# Results with a measured potency or affinity are listed apart.
# How the values were obtained:
# Klebsiella pneumoniae = conditions: Concentration 32 ug.mL-1; ASSAY_TEST Inhibition of Bacterial Growth; detection method Absorption (OD600); MEDIA CAMHB; plate type 384well; NBS; CORNING #3640; time 18 hr
# Candida albicans = conditions: 32 ug/mL
# Cryptococcus neoformans = conditions: Concentration 32 ug.mL-1; ASSAY_TEST Inhibition of Fungal Growth; detection method Resazurin; Absorption (OD600-OD570); plate type 384well; NBS; CORNING #3640
Structure (SMILES),Inhibition (Klebsiella pneumoniae) [%],Inhibition (Candida albicans) [%],Inhibition (Cryptococcus neoformans) [%]
COc1ccc(OC)c(C(=O)CCc2ccc(O)cc2)c1,3.34,1.55,-66.83
Oc1ccc(-n2cc(-c3cc(O)ccc3O)nn2)cc1,10.3,1.72,-19.32
O=C(Cc1cc(O)ccc1O)Nc1cc(O)ccc1O,9.18,0.34,-2.68
COC(=O)C1(Cc2ccc(OCc3c(Cl)cccc3Cl)cc2)C(C)C(=O)N1Cc1ccc(OC)cc1 (stereo not drawn),5.7,7.8,-62.93
COc1ccc(OC)c(CC(=O)Nc2cc(OC)ccc2OC)c1,5.13,6.79,-78.53
COc1ccc(OC)c(NC(=O)Nc2ccc(OC)cc2OC)c1,6.68,-0.5,-79.12
COc1ccc(C(=O)/C=C/c2ccc(OC)cc2OC)cc1,-4.58,9.33,-93.49
COc1ccc(OC)c(C(=O)/C=C/c2c[nH]c3ccc(OC)cc23)c1,2.62,3.54,-74.27
COC(=O)c1c(C(Cc2ccccc2)NC(=O)OCc2ccccc2)[nH]c2ccccc12 (stereo not drawn),2.35,0.58,-63.52
O=C(Nc1ccc(O)cc1O)Nc1cc(O)ccc1O,9.23,-2.25,15.83
COc1ccccc1/C=C/C(=O)c1cc(OC)c(OC)cc1OC,12.89,3.46,-68.54
COc1ccc(OC)c(-c2cn(-c3ccc(OC)c(OC)c3)nn2)c1,-16.63,10.9,-110.55
COc1ccc(OC)c(C(=O)CCc2ccccc2O)c1,4.74,4.16,-73.15
COc1ccc(CN2C(=O)C(C)C2(Cc2cn(C(=O)OC(C)(C)C)c3ccccc23)C(=O)OC(C)(C)C)cc1 (stereo not drawn),15.95,7.68,-81.49
COc1ccc(OC)c(CC(=O)Nc2ccc(OC)cc2OC)c1,9.85,16.6,-87.08
O=C(Cc1cc(O)ccc1O)Nc1ccc(O)cc1,12.9,2.83,-32.05
COc1ccc(OC)c(C(=O)/C=C/c2ccccc2O)c1,-4.68,16.8,-71.16
O=C(CCc1ccc(O)cc1O)c1cc(O)ccc1O,10.96,3.81,-52.63
O=C(OCc1ccccc1)N1C(=O)C(c2ccccc2NC(=O)C(F)(F)F)=C(O)C1Cc1ccccc1 (stereo not drawn),7.86,0.9,-95.18
COc1ccc(OC)c(C(=O)/C=C/c2ccc(O)cc2)c1,-6.02,2.83,-65.46
O=C(/C=C/c1ccccc1O)c1cc(O)c(O)cc1O,21.23,6.47,-81.74
O=C(Cc1cc(O)ccc1O)Nc1ccc(O)cc1O,6.35,4.45,-73.31
Oc1ccc(O)c(-c2cn(-c3ccc(O)c(O)c3)nn2)c1,-0.99,3.17,-118.29
CC1C(=O)N(Cc2ccc(OCCN3CCOCC3)cc2)C1(Cc1ccccc1)C(=O)O (stereo not drawn),2.32,1.79,-59.46
COc1ccc(NC(=O)Cc2cc(OC)ccc2OC)cc1,9.76,1.24,-67.4
O=C(/C=C/c1c[nH]c2ccc(O)cc12)c1cc(O)ccc1O,6.02,4.1,-105.31
